Test results from the OligoGym collection.

These sequences were tested against MEN1 (assay: pooled miR-30 sensor sort-seq; sequence = guide strand). Conditions: shRNA.
Also: reference of the scale not given here.

Sequence	sensor-assay potency score (higher = more potent)
TTCTTCATCTGCACTTGCGACT	-0.844
TAGTAGGTCTTGGCTGAGGCAA	-1.23
TACTTCAAAGAACTCCTTGTAG	0.208
TAGAGGGACAGGTCGACGGCGC	-0.785
TTCAGGTACAGCCAGCTCCGCT	-1.42
TCATCTGCACTTGCGACTGTGC	-1.27
TAGATCTCCTCGTCTTCCCGGC	-0.0589
TTCTTCACCAGCTCACGGCTGG	-0.0281
TATGACATCGGAGACCTTCTTC	0.751
TTGTGGTAGAGGGTGAGTGGGT	-0.985
TTGTAGTCCTGGATGACAGTGG	0.138
TTCATCTGCACTTGCGACTGTG	0.123

Each sequence was assayed against MEPCE in the same assay as above. Conditions: shRNA.

Sequence	sensor-assay potency score (higher = more potent)
TAAGAGTCTTTCTCTTGCCATA	-1.25
TAGTATTTGCAATAATTCCCAT	-0.782
TTGTTGGGGAAGACTGATGTGT	-0.599
TGATGTGTCCGCTCCATCCAAG	-1.38
TTGGATTCGGTAGTAGTTCTTG	0.313
TTCAGATGCACCCACTTGGTGA	-1.03
TAACTGAGGCAGCTGGAGGGGC	-0.431
TAGTAGTTCTTGTAGATCGTTT	-0.407
TTCTTGTAGATCGTTTCTGTAA	-0.866
TAGTGTCGGATGTTTTGGCGGG	-0.437
TTTCGAACGGTGGTGGTCCCTT	-0.585
